# DT40 TDP1 no CPT = qHTS for Inhibitors of human tyrosyl-DNA phosphodiesterase 1 (TDP1): qHTS in cells in absence of CPT; actives 15% (n = 420,000); Potency, µM (top dose mostly 46.2 µM), for inactives: at the top dose activity change, negative = growth inhibition, most hits filed as inhibitors; DT40 Tdp1-/- hTDP1 cells, no CPT, ATP luminescence, 48 h; note: nearly all actives have a fitted effect of over 55% in size
#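 Seeded 400 DT40-hTDP1 cells/well (vehicle DMSO, no 20 nM CPT); pinned compounds; ≥48 hr at 37 °C; CellTiter-Glo luminescence as viability measure.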
# RORg inh = blocks mouse ROR gamma transcriptional activity. P51450. actives 5.4% (n = 310,000). Drosophila S2 Gal4-RORgamma UAS-luciferase reporter, 20 h. Potency, µM (top dose mostly 53.6 µM), for inactives: at the top dose activity change, negative = inhibition, usual class: inhibitors; note: nearly all actives have a fitted effect of over 60% in size
# Target sequence (P51450 whole entry, looked up, the tested form may be a part): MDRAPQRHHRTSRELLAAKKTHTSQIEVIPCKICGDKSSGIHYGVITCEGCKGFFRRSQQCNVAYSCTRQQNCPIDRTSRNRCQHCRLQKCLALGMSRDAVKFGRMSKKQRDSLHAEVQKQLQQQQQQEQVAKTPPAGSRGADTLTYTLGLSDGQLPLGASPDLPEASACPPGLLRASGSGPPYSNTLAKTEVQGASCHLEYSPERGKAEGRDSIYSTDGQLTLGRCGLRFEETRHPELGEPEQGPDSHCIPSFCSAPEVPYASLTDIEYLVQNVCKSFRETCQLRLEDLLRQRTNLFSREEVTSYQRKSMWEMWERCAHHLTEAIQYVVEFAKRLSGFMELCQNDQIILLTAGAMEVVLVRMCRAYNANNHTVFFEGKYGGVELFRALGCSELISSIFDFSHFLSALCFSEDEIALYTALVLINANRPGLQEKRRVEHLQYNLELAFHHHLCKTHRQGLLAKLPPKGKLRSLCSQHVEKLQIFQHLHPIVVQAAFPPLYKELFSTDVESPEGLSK
#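 Compounds are pin-transferred onto Drosophila Schneider cells expressing a copper-inducible Gal4–ROR gamma transactivation domain fusion. After 1 hr, copper sulfate is added to 700 uM final; luciferase is read 20 hr later.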
# TDP1 cell CPT = DT40-hTDP1 cell growth loss with CPT; chicken DT40 Tdp1-/-;hTDP1 cells + 20 nM CPT, ATP luminescence, 48 h; Potency, µM (highest dose often 46.2 µM), without a hit: top-dose activity change, negative = growth inhibition, hits mostly inhibitors; actives 12% (n = 420,000); note: nearly all actives have a fitted effect of over 55% in size
#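 Chicken DT40 Tdp1-/- cells complemented with human TDP1, 400 cells/well, exposed to compounds plus 20 nM camptothecin for at least 48 h at 37 C; viability read as ATP content by CellTiter-Glo luminescence.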
# VP16 counter = Gal4-VP16 reporter inhibition counter-screen; Drosophila S2 Gal4-VP16 UAS-luciferase, luminescence, 20 h; Potency, µM (highest dose often 53.6 µM), without a hit: at the highest dose activity, negative = inhibition, hits mostly inhibitors; actives 3.5% (n = 310,000); AID 2546;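 note: Gal4-VP16 expression switched on by copper sulfate through the metallothionein promoter; nearly all actives have a fitted effect of over 50% in size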
# TDP1 inh = TDP1 (human) enzyme inhibition; Q9NUW8; recombinant TDP1, AlphaScreen DNA substrate cleavage; Potency, µM (top dose mostly 130 µM), for the others: at the top dose activity change, negative = inhibition, actives largely listed as inhibitors; actives 0.28% (n = 350,000); AID 485290; note: nearly all actives have a fitted effect of over 40% in size
#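 Recombinant human Tdp1 (E. coli-expressed, 1 nM final) preincubated with compounds 15 min at room temperature, then 5'-biotin/3'-phosphotyrosine-FITC DNA substrate (15 nM final) added for 5 min. AlphaScreen beads (10 ug/ml final) added 10 min; cleavage lowers signal.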
# Starred values were filed as active, the others as inactive; ? = inconclusive; / = no result given; [ ] = another dose, or the depositor's remark. Compounds with a hit are over-represented: about 19% of the library has one in this group of screens. Calls come from the whole dose curve; as a rule, active = well fitted curve in the direction sought with a large enough effect; inconclusive = small, poorly fitted or top-dose-only effect, or another doubt; inactive = no such curve, though single readings can be large; an effect the other way counts as inactive or inconclusive. % is set by controls: 0 for no effect and ±100 for the full control effect; potency is the fitted concentration of half-maximal effect.
SMILES,DT40 TDP1 no CPT,RORg inh,TDP1 cell CPT,VP16 counter,TDP1 inh
O=C(c1ccc(Cl)c(S(=O)(=O)N2CCc3ccccc3C2)c1)N1CCN(c2ccccc2)CC1,?,15%[10 µM],3.7µM*,-5%,1%
N#C/C(=C/c1cccn1-c1cccc(C(=O)O)c1)c1ccc(Cl)cc1,-8%,3%,0%,2%,/
Cc1ccc(C)c(CN2C(=O)c3ccccc3Sc3ccc(C(=O)NCc4ccc5c(c4)OCO5)cc32)c1,-14%,/,15%,/,2%
C=CCO/N=C(/C)c1c(O)c(CC)c(-c2ccccc2)n(-c2ccccc2)c1=O,-18%,34%,-11%,-14%,0%
O=C(NCc1ccncc1)Nc1ccc(F)cc1,10%,19%,0%,12%,5%
CCNC(=O)C1(C)CCCN1C(=O)c1cc(C)on1 (stereo unspecified),-1%,/,12%,/,/
CC(=O)O[C@@]1(C(C)=O)CCC2C3C=C(Cl)C4=CC(=O)CC[C@]4(C)C3CC[C@]21C (stereo partly specified),?,-1%,?,-1%,14%[56.1 µM]
Cc1ccccc1C1=NC(C(F)(F)F)(C(F)(F)F)c2c(n(C)c(=O)n(C)c2=O)N1,23µM*,22%,?,-1%,-5%
S=C(Nc1cc(Cl)cc(Cl)c1)NC1CCN(Cc2ccccc2)CC1,6.5µM*,?,8.2µM*,?,3%[56.1 µM]
CCc1cc2cccc(C)c2nc1SCC(=O)Nc1cc(C)on1,-4%,-24%,10%,3%,-4%
COC(=O)c1ccc2nc(-c3ccccc3)c(Cc3ccccc3OC)n2c1,16µM*,/,18µM*,/,/
Cc1ccc(S(=O)(=O)N(C)C)cc1NC(=O)CSc1ccc2c(c1)OCCO2,8%,/,3%,/,/
COC(=O)c1[nH]c2ccc(Cl)cc2c1NC(=O)CCN1CCOCC1,-14%,17%,-3%,3%,0%
COc1ccc(C2c3ccc(O)cc3Oc3ncn(Cc4ccco4)c(=N)c32)cc1 (stereo unspecified),21µM*,8%,12µM*,23%,/
COC(=O)c1cn[nH]c1NC(=S)Nc1ccc(C)cc1Cl,?,2.8µM*,?,3.5µM*,-1%
COc1ccc(C(=O)NC(=S)N(Cc2ccccc2)Cc2ccccc2)cc1,9.2µM*,0.16µM*,16µM*,0.56µM*,10%
COc1ccc(OC)c(S(=O)(=O)Nc2ccc(Oc3ccccc3)cc2)c1,?,?,?,6.3µM*,7%
Cc1ccc2c(CC(=O)OC(C)C(=O)NCc3ccc4c(c3)OCO4)coc2c1 (stereo unspecified),-8%,19%,-2%,-2%,-2%
CCOC(=O)N1CCN(C(=S)NC(=O)c2cncc(Br)c2)CC1,?,1.1µM*,?,2.5µM*,0%
CCOC(=O)COc1ccccc1/C=C1\NC(=O)NC1=O,8%,25%,9%,-3%,4%
CCOC(=O)N1CCN(c2cc(N3CCN(CC)CC3)c(F)cc2[N+](=O)[O-])CC1C (stereo unspecified),?,?,21µM*,-7%,2%
C=C1CCN([C@@H](CC(C)C)C(=O)NCc2ccc(Cl)c(Cl)c2)S(=O)(=O)c2ccccc21,16µM*,/,?,/,/
COc1ccccc1OCC(=O)Nc1ccc(S(=O)(=O)N2CCCCCC2)cc1,?,28%,?,-14%,-4%
CC(=O)c1c(N2CCN(C)CC2)[nH]c(-c2ccccc2)nc1=S,16µM*,10µM*,?,-20%,6%
O=C(CCN1C(=O)c2cccc3cccc(c23)C1=O)N1CCOCC1,-15%,-4%,7%,-2%[10 µM],5%
SMILES,DT40 TDP1 no CPT,RORg inh,TDP1 cell CPT,VP16 counter,TDP1 inh
Cc1cc(C)c2c(N)c(C(=O)N3CCCCCC3)sc2n1,-24%,-30%,15µM*,10%,7%
CCN1C(=O)C(CC(=O)Nc2ccccc2Cl)N(NC(=O)c2cccc(F)c2)C1=S (stereo unspecified),-3%,11µM*,?,?,5%
CC1Cc2ccccc2N1CC(=O)NC(=O)NCc1ccccc1 (stereo unspecified),1%,6%,1%,2%,5%
CCCCOc1cccc(-c2cc(C(=O)NNC(=S)NCC)c3ccccc3n2)c1,?,-40%,?,?,11%
CCN(CC)C(=O)CC(c1ccc2c(c1)OCO2)c1c(O)cc(OC)cc1OC (stereo unspecified),-29%,-20%,?,-6%,7%
CCc1cc(C(=O)Nc2c(C)nn(Cc3ccccc3Cl)c2C)no1,?,/,?,/,0%
Cc1ccc(-c2cc(C(=O)NCCc3ccccc3)c3c(-c4ccc(C)cc4)[nH]nc3n2)cc1,9.2µM*,/,?,/,5%
Cc1ccc(NC(=S)NC(=O)/C=C/c2ccco2)c(O)c1,?,8.9µM*,-11%,?,6%
OC(CN1C2=NCCN2c2ccccc21)c1ccc(Br)cc1 (stereo unspecified),21µM*,1%,?,4%,4%
CCOC(=O)CCC(=O)N(CCN(C(=O)CCC(=O)OCC)c1ccccc1)c1ccccc1,3%,14%,1%,1%,0%
O=C(CCN1C(=O)c2cccc3cccc(c23)C1=O)Nc1ccon1,-4%,5%,-1%,1%,3%
COc1ccccc1-n1c(-c2ccccc2)n[nH]c1=S,2%,7.1µM*,22%,?,5%
CCN(C(=O)CN1C(=O)S/C(=C\C=C\c2ccccc2)C1=O)C1CCS(=O)(=O)C1 (stereo unspecified),1.5µM*,-24%,1.8µM*,-4%,-2%
COc1ccccc1NS(=O)(=O)c1cc(NC(=O)c2cccs2)ccc1N1CCCCC1,15µM*,-4%,16µM*,0%,1%
COc1ccc(/C=C/C(=O)OCC(=O)c2ccc(S(=O)(=O)N3CCCCC3)cc2)cc1OC,-20%,/,11%,/,0%
COc1ccc(-c2noc(-c3ccccc3Cl)n2)cc1OC,-18%,-25%,-10%,-7%,-7%
COc1ccc(NC(C)=O)cc1NC(C)c1nc2sc(C)c(C)c2c(=O)[nH]1 (stereo unspecified),-4%,10µM*,7%,-3%,2%
Cn1c(SCc2ccc(Br)cc2)nc2c([nH]c3ccccc32)c1=O,9%,/,-5%,/,-5%
